The list is not random: actives were taken first. Their share in the collection is about 2.8%.
Pol eta inh – qHTS for Inhibitors of Polymerase Eta; hit rate 1.2% among 390,000; Potency, µM (doses to about 114 µM), inactives show top-dose activity change, negative = inhibition, usual class: inhibitors; recombinant Pol eta, fluorescent DNA replication assay; AID 588591, 2011; also: potency is read from the fitted curve at half-maximal effect; % is scaled to controls: 0 for no effect and ±100 for the full control effect
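Fluorescent replication assay: 50 nM final substrate added after a 15 min room-temperature compound preincubation with 10 nM enzyme. Signal taken at 0 min and again at 10 min.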
WRN inhibitor – qHTS for Inhibitors of WRN Helicase | Bifunctional 3'-5' exonuclease/ATP-dependent helicase WRN (Homo sapiens), Q14191 | WRN helicase unwinding, fluorescent forked duplex, kinetic | Potency, µM (highest dose often 114 µM), for the others: at the top dose activity change, negative = inhibition, most hits filed as inhibitors | hit rate 0.46% among 360,000 | AID 651768, 2012; also: potency is read from the fitted curve at half-maximal effect; % is scaled to controls: 0 for no effect and ±100 for the full control effect; nearly all actives have a fitted effect of over 55% in size
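WRN at 20 nM final was preincubated with compound for 15 min at room temperature; reaction started with 100 nM forked duplex oligonucleotide carrying fluorophore and quencher plus 2 mM ATP (final). Unwinding followed kinetically by red fluorescence (ex 525/em 598 nm).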
POLI inh – qHTS for Inhibitors of Polymerase Iota | DNA polymerase iota (Homo sapiens), Q9UNA4 | Pol iota fluorescent replication assay, 10 min | Potency, µM (series often up to 115 µM), for inactives: top-dose activity, negative = inhibition, hits mostly inhibitors | hit rate 1% among 390,000 | AID 588590, 2011; also: potency is read from the fitted curve at half-maximal effect
Target sequence (Q9UNA4 whole entry, looked up): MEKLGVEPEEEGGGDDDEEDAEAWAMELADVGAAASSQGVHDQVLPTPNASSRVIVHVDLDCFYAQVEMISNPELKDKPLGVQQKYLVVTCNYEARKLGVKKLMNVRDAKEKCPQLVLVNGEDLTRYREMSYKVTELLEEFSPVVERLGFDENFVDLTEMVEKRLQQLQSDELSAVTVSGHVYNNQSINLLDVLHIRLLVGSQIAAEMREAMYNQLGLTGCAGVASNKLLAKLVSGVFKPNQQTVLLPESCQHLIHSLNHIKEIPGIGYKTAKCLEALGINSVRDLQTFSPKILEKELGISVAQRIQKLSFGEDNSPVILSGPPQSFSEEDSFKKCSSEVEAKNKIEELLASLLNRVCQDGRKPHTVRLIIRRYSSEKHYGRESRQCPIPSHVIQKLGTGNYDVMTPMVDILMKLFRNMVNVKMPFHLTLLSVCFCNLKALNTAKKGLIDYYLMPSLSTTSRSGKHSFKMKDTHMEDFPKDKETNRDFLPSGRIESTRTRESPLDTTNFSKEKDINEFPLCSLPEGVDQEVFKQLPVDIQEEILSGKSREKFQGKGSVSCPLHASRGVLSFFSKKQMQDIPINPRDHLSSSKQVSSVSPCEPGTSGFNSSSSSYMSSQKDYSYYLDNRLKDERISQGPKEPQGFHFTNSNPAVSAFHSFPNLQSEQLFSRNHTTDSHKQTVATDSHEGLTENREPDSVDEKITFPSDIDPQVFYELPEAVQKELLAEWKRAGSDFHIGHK
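Pol iota at 10 nM preincubated 15 min with compounds at room temperature; reaction started with fluorescent substrate, 50 nM final. Fluorescence read kinetically at 0 and 10 min; buffer-only wells as negative control.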
POLK inh – qHTS for Inhibitors of Polymerase Kappa. hit rate 0.53% among 400,000. DNA polymerase kappa (Homo sapiens), Q9UBT6. AID 588579, 2011. purified Pol kappa, fluorescent DNA synthesis assay, 10 min. Potency, µM (series often up to 107 µM), inactives show top-dose activity, negative = inhibition, hits mostly inhibitors; also: potency is read from the fitted curve at half-maximal effect; % is scaled to controls: 0 for no effect and ±100 for the full control effect
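Kinetic fluorescence readout at 0 and 10 min followed reaction start with substrate at 50 nM final. Beforehand, enzyme (10 nM Pol kappa) stood 15 min with compound at room temperature; buffer-only wells were negative controls.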
PI5P4Ka inh – qHTS for Inhibitors of phosphatidylinositol 5-phosphate 4-kinase (PI5P4K); Phosphatidylinositol 5-phosphate 4-kinase type-2 alpha (Homo sapiens), P48426; PI5P4Kalpha enzyme, ADP-Glo luminescence, 60 min; hits give low values; max response, %; hit rate 1.2% among 330,000; AID 652105, 2013; active = max response of -50% or lower; inconclusive = between -30% and -50%; inactive = -30% or higher; also: value at the top dose of about 77 µM; % is scaled to controls: 0 for no effect and ±100 for the full control effect
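Controls without substrate or without enzyme flank wells where PI5P4Kalpha converts substrate using 5 microM ATP (final). Incubation lasts 60 minutes at room temperature; ADP formed is read by ADP-Glo luminescence.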
POLB inh – qHTS Assay for Inhibitors of DNA Polymerase Beta | P06746 | Pol beta primer extension/strand displacement, fluorescence kinetic | Potency, µM (titrated, usually from 114 µM), for inactives: at the highest dose activity change, negative = inhibition, hits mostly inhibitors | hit rate 1.3% among 340,000 | AID 485314, 2010; also: potency is read from the fitted curve at half-maximal effect; % is scaled to controls: 0 for no effect and ±100 for the full control effect
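Enzyme-only controls used 10 nM Pol beta; buffer lacking enzyme served as negative control. Compound preincubated 15 min, then 50 nM substrate added; 0 and 10 min reads at room temperature.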
An asterisk follows results filed as active; ? = inconclusive; nt = no result shown; ! = not confirmed by another sample; [ ] = remark or other dose. Unless noted, calls follow the shape of the dose curve; as a rule, active = well fitted curve in the direction sought with a large enough effect; inconclusive = small, poorly fitted or top-dose-only effect, or another doubt; inactive = no such curve, though single readings can be large; an effect the other way counts as inactive or inconclusive.

SMILES	Pol eta inh	WRN inhibitor	POLI inh	POLK inh	PI5P4Ka inh	POLB inh
Cc1ccc2oc(-c3cc(NC(=O)c4ncn[nH]4)ccc3O)nc2c1	45µM*	-10%[11.6 µM]	34%	-8%	?	?
O=C(C[n+]1c2ccccc2cc2ccccc21)c1ccc(F)cc1	nt	nt	57%	0%	nt	nt
COc1ccccc1N(C(C)=O)C1=C(Cl)C(=O)c2ccccc2C1=O	50µM*	-7%[11.6 µM]	nt	nt	-89*	nt
Cc1sc2nc(SCC(=O)Nc3ccc(S(N)(=O)=O)cc3)[nH]c(=O)c2c1C	?	2%[11.6 µM]	?	-16%	4	25µM*
CCN(CC)c1ccc(/C=C(\C#N)C(N)=O)cc1	-4%	-5%	27%	-14%	-2	?
C=CCn1c(SCC(=O)Nc2ccccc2-c2ccccc2)nc2cc(C(=O)O)ccc2c1=O	-10%	-2%	17%	7%	-55*	1%
O=C(N/N=C/c1ccoc1)c1ccccc1	?	-20%	?	-38%	?	20µM*
CCN(CC)c1cc2c(cc1F)c(=O)c(S(=O)(=O)c1cc(C)ccc1C)cn2Cc1ccccc1	-14%	nt	-9%	-16%	nt	15%
CCCCOc1ccc(Nc2cc(Cl)ccc2C(=O)O)cn1	-13%	-9%	75%	-2%	1	40µM*
Cc1ccc(CC(=O)NO)cc1	nt	nt	14%	3%	nt	nt
COc1ccc2cc(C(=O)CS(=O)(=O)c3ccccc3)c(=O)oc2c1	-5%	1%	29%	-3%	-1	13%
Cn1c(CCCNC(=O)c2ccco2)nc2ccccc21	?	-30%	?	-28%	-70*	nt
O=C(CSC(=S)N1CCN(c2ccccc2)CC1)Nc1nc(-c2ccccc2)c(-c2ccccc2)o1	-15%	-9%	42%	-4%	5	3%
CC1=NN(C(=O)c2ccncc2)C(=O)C1N=Nc1ccc2ccccc2c1 (centres undefined)	?	-1%[11.6 µM]	89µM*	?	-10	nt
COc1cccc(Cn2c3ccc(NC(=O)CCc4ccc(F)cc4)cc3c(=O)n2C)c1	nt	-10%	nt	nt	-6	nt
O=C(Nc1ccc(N2CCOCC2)cc1)c1ccc2nc(-c3ccco3)c(-c3ccco3)nc2c1	-14%	-9%	-5%	-25%	nt	0%
Oc1cccc(CN2CCOCC2)c1O	2%	?	20µM*	28µM*	-16	nt
CSc1ccc(-c2nc3cccc(C)n3c2Nc2ccc(Cl)cc2)cc1	-16%	nt	?	8%	nt	1%
Cc1ccc(-c2nc(-c3cc4cccc(OCc5cccc(F)c5)c4oc3=O)no2)cc1	35µM*	nt	-8%	-26%	nt	35µM*
CCCCCCc1cc2cc(C(N)=O)c(=N)oc2cc1O	nt	nt	nt	nt	nt	32µM*
COc1ccc(Cl)cc1NC(=O)c1c(NCc2cccs2)sc2c1CCCC2	50µM*	nt	-8%	-9%[60.1 µM]	nt	?
O=C(O)/C=C\C(=O)Nc1cc(O)ccc1[N+](=O)[O-]	-10%	-6%	-20%	-13%	-75*	3%
O=C(O)c1ccc(C2Nc3ccccc3-c3nnc(SCc4ccc(Cl)cc4)nc3O2)cc1 (centres undefined)	-28%	nt	?	?	nt	25µM*
